SMILES strings stand for the structures. Values joined by “and” are separate entries in the source; they are usually repeats but may differ in a detail not shown here. Equal values may be shown once. This is part of a sample that, as a whole, favours compounds with a hit. Of some 83,000 tested, about 20% had one in any assay.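 Percent growth is the endpoint: 0 to 100 indicates growth inhibition (40 means 60% inhibition), 0 means no net growth, and negative values indicate cell death.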 Values without a mark were called inactive. Active and inactive are the calls of the source. The calls were made as follows: active = growth percent below 10; inactive = the rest.

The subject of this test is HL-60(TB) leukemia. The experiment in a line: NCI-60 one-dose screen, 48 h (100 = growth as untreated, 0 = no growth, -100 = all killed). Particulars: 10 µM unless noted.
As for `O=C1COCCN1c1ccc(Nc2nc(Cl)nc(OCc3cn(Cc4ccccc4)nn3)n2)cc1`, the growth was 40.3%. The result for `O=S(=O)(Nc1nccs1)c1ccc(Nc2nc(-c3ccncc3)cs2)cc1` reads 98.6%; that for `CCCCCCCCOC(=O)c1ccc(O)c(OC)c1`, 30.9%.

`COc1c(CNC(=O)CCl)cc2[nH]c(C)cc2c1CNC(=O)CCl`: the growth was 39.4%. For the compound `CCCCCCCCCCCCCCCCCCOc1ccccc1CC(=O)NCC[N+]1(C)CCCC1`, the growth is 39.7%.

For the compound `COc1ccc(C2CC(c3cccs3)=NN2c2ccc(S(=O)(=O)NC(=O)Nc3ccc(C)cc3)cc2)cc1` (stereo not given), the growth was 126%. With `CCc1cccc2c3c(sc12)C(c1ccc(Cl)cc1)C(C#N)=C(N)O3` (stereo not given), the growth is -8.89% (active). Consider `CCN(CC)CCNC(=O)c1ccc(NCN2C(=O)NC(c3ccccc3)(c3ccccc3)C2=O)cc1`, for which the growth is 107% and 105%.

In the case of `CCC(CC)C(=O)OC(C)COc1ccc(C(C)(C)C)cc1` (stereo not given), the growth is 104%. The value for `CCOC(=O)c1cnc2ccccc2c1Cl` was 122%; that for `O=C(Nc1ccc(OCc2nnc(-c3ccccc3)o2)c(F)c1)Nc1ccc(Cl)c(Cl)c1` was 58.5%; that for `O=C(c1ccccc1)c1cc2ccccc2oc1=O` was 64.6%. For the compound `COc1cccc2c1C(=O)c1c(O)c3c(c(O)c1C2=O)C[C@@](O)(C(=O)CO)C[C@@H]3OC1CC(OC(C)=O)C(OC(C)=O)C(C)O1` (stereo not given in full), the growth is -40% (active). The value for `CCN(CC)c1ccc2nc3ccc(=[N+](CC)CC)cc-3oc2c1` was -12.7% (active); that for `C=C1C(=O)O[C@H]2[C@H]1CC/C(COC(=O)/C=C/C(=O)NCc1ccc(Cn3c(=O)sn(-c4ccccc4)c3=O)cc1)=C\CC[C@@]1(C)O[C@@H]21` was -54.7% (active); that for `O=C(CN1C(=O)CCC1=O)Nc1ncc(Cc2ccc(F)cc2)s1` was 98.2%. The value for `Cc1ccc(-c2csc(NC(=O)CN3CCN(c4cc5c(cc4F)c(=O)c(C(=O)O)cn5C4CC4)CC3)n2)cc1` was -56.3% (active). The value for `CC1(C)CC(=O)NC1=O` was 111%; that for `COc1ccc(/C=N/C2=C(C#N)C(c3ccccc3[N+](=O)[O-])c3ccc4ccccc4c3O2)cc1` (stereo not given) was 100%; that for `COc1ccc(-c2cc3ccc(N(C)C)cc3nc2N)c(F)c1` was -15.4% (active). For `O=C(O)c1cn(-c2ccccc2)nc1-c1ccc(O)cc1`, the growth was 95.7%. The value for `C=C(CNCCc1ccc(O)cc1)[C@@H]1CC[C@]2(CO)CC[C@]3(C)[C@H](CC[C@@H]4[C@@]5(C)CCC(NCCO)C(C)(C)[C@@H]5CC[C@]43C)[C@@H]12` (stereo not given in full) was -46.4% (active); that for `O=C(Cn1c(=O)sc2nc3ccccc3nc21)Nc1ncc(Cc2cccc(Cl)c2Cl)s1` was 98.3%. The result for `C[C@@H]1[C@H]2[C@H](C=C3[C@@H]4CC[C@H]5Cc6nc7c(nc6C[C@]5(C)[C@H]4C[C@@H](O)[C@@]32C)C[C@@H]2CC[C@H]3C4=C[C@@H]5O[C@@]6(CC[C@](C)(CO)O6)[C@@H](C)[C@@]5(O)[C@@]4(C)[C@H](O)C[C@@H]3[C@@]2(C)C7)O[C@]12CCC(C)(C)O2` reads 4.6% (active); that for `COc1ccc(Cl)cc1NC(=O)c1cc2c([nH]1)-c1nc(NC(=O)C(C)(C)C)sc1CC2`, 60.9%.

Source of the values: PubChem BioAssay (NCI).
